This is a sample that favours compounds with a hit; in the whole collection about 7.3% have one here.
FMDV antiviral – High Throughput Screening for Foot and Mouth Disease Virus Antivirals; FMDV antiviral cell-based qHTS; Potency, µM (titrated, usually from 57.9 µM), for inactives: at the highest dose activity change, negative = inhibition, most hits filed as inhibitors; 1.2% of 410,000 active; AID 1159524, 2015; calls by dose curve; tested in HEK293T cells; note: read-out not given here; potency is the fitted concentration of half-maximal effect; nearly all actives have a fitted effect of over 45% in size
VACV Venus inh – qHTS for Stage-Specific Inhibitors of Vaccinia Orthopoxvirus: Venus Reporter Primary qHTS; Vaccinia virus Venus reporter expression, fluorescence; Potency, µM (series often up to 36.5 µM), inactives show at the top dose activity change, negative = inhibition, usual class: inhibitors; 0.46% of 330,000 active; AID 720580, 2013; calls by dose curve; tested in A549 cells; note: potency is the fitted concentration of half-maximal effect; nearly all actives have a fitted effect of over 30% in size
HCMV inh – qHTS Assay for inhibitors of the human cytomegalovirus (HCMV) | activity change, negative = inhibition, % at 57.5 µM | 4.5% of 410,000 active | AID 1259415, 2018 | HFF cells, HCMV-luciferase reporter, 72 h; stronger effect = lower value; in the data active = activity change below about -60%; inconclusive = no clear call, values can overlap the other calls; inactive = above about -39%
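Two compound doses tested in HFFs infected with HCMV-luciferase, MOI 1 PFU/cell, 72 h at 37C. Lysate luminescence read with OneGlo; data normalized against buffer-only and 10uM Salinomycin inhibitor controls.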
HCV inhibitor – qHTS Assay for Inhibitors of Hepatitis C Virus (HCV); Potency, µM (highest dose often 41.8 µM), inactives show at the highest dose activity change, negative = inhibition, hits mostly inhibitors; 3.4% of 340,000 active; Huh7.5.1 HCVcc-Cre infection, luciferase reporter, 44 h; active = well fitted inhibition curve with a large enough effect; inconclusive = small, poorly fitted or top-dose-only effect, or another doubt; inactive = no such curve, though single readings can be large or run the other way; note: potency is the fitted concentration of half-maximal effect
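Cells (1,000/well) were plated 4 h before compound, then infected with HCVcc-Cre virus (~0.5 moi). After 44 h further culture, infection was read as luciferase luminescence following a 15 min substrate incubation at room temperature.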
Vaccinia mCherry – qHTS for Stage-Specific Inhibitors of Vaccinia Orthopoxvirus: mCherry Reporter Primary qHTS; AID 720579, 2013; Potency, µM (series often up to 36.5 µM), inactives show top-dose activity change, negative = inhibition, hits mostly inhibitors; 0.63% of 310,000 active; Vaccinia virus mCherry reporter infection, fluorescence; calls by dose curve; tested in A549 cells; note: potency is the fitted concentration of half-maximal effect; nearly all actives have a fitted effect of over 35% in size
The depositor's hits bear a star; i = inactive; ? = inconclusive; · = no result given; [ ] = remark or other dose. % is set by controls: 0 for no effect and ±100 for the full control effect.

SMILES | FMDV antiviral | VACV Venus inh | HCMV inh | HCV inhibitor | Vaccinia mCherry
COc1ccc(N(C(=O)c2snc(C(N)=O)c2N)C(C(=O)NC2CCCC2)c2cc(OC)ccc2OC)cc1 (stereo not drawn) | ? | -13% | -31 | ? | 0%
CC(=O)Nc1ccc(NC(=O)CCn2c(=S)oc3ccccc32)cc1 | 0% | · | -18 | 6% | ·
CCOC(=O)c1sc(NC(=O)Nc2cccc(Cl)c2)cc1C | -22% | ? | -95* | ? | ?
Cn1cc(-c2nc3cncnc3n(CCN)c2=O)c2ccccc21 | -25% | · | · | · | ·
O=C(CSc1ccc2ccccc2n1)N/N=C/c1ccc(O)cc1 | -13% | · | -32 | -15% | ·
N=c1oc2c3c4c(cc2cc1C(=O)Nc1ccccc1)CCCN4CCC3 | 32% | 34% | · | 7.9µM* | -4%
O=C(CNC(=O)c1ccc(F)cc1)N/N=C/c1cc(Br)ccc1OC(=O)/C=C/c1ccco1 | -7% | 10% | -77* | 10µM* | ?
CCn1c(=O)cc(SCC(=O)Nc2ccc(C)cn2)c2ccccc21 | 25% | 10µM* | -95* | ? | ?
CC(C)c1ccc(C(=O)NCCCN2CCN(CCCNC(=O)c3ccc(C(C)C)cc3)CC2)cc1 | ? | ? | -80* | ? | -1%
Cn1cccc1/C=N/N1CCN(Cc2ccccc2Cl)CC1 | -25% | -24% | 7 | 0.32µM* | -16%
O=c1c2ccccc2nc(/C=C/c2cccc([N+](=O)[O-])c2)n1CCO | -25% | -18% | ? | ? | -10%
O=C(Nc1ccc(OCC(F)(F)C(F)F)cc1)c1ccncc1 | ? | -15% | -63* | ? | i
COc1ccccc1NC(=O)c1cc(C)oc1C | 6% | -18% | ? | -15% | i
COc1ccc(OC)c(NCc2cccn2-c2nnc(N3CCC(C)CC3)s2)c1 | 23% | -26% | ? | · | -12%
COC(=O)C(C(=O)OC)C(C(C)C)C(C(=O)OC)C(=O)OC | -2% | -2% | 6 | 11% | -8%
O=c1/c(=C\c2cccc(O)c2)sc2nc(-c3ccccc3)c(-c3ccccc3)n12 | -20% | · | ? | -15% | ·
CC(=O)c1cccc(N(C(=O)CNC(=O)c2ccco2)C(C(=O)NC2CCCC2)c2ccc(C)o2)c1 (stereo not drawn) | 1.8µM* | -7% | -10 | -7% | i
O=C(c1cccc(Cl)c1)C1CCCN(Cc2cccc3cnccc23)C1 (stereo not drawn) | ? | -7% | -71* | ? | -11%
CC(C)CSc1nnc(CNC(=O)c2ccccn2)n1C | -8% | -16% | · | · | i
CCCNC(=O)c1cc2c(c(-c3cccc(-c4cc5ccccc5o4)c3)n1)[C@H](CCO)N(C(=O)NC(C)C)C2 | ? | ? | -88* | · | ?
COc1cccc(-c2csc3ncnc(Sc4nnnn4C)c23)c1 | 20µM* | · | -99* | · | ·
COc1ccc(N2CCN(c3ncnc4onc(-c5ccc(F)cc5)c34)CC2)cc1 | ? | -12% | 7 | · | -13%
O=C(CSc1cc(Cl)ccc1Cl)NC1CCCC1 | -2% | 0% | -20 | -2% | -11%
CC(C)N(Cc1ccccc1)S(=O)(=O)c1ccc(N2CCCCS2(=O)=O)cc1 | ? | -17% | -32 | · | -12%
O=C(CSc1nccc(=O)[nH]1)Nc1cc(C(F)(F)F)ccc1N1CCOCC1 | -1% | -8% | -9 | 18% | -8%
SMILES | FMDV antiviral | VACV Venus inh | HCMV inh | HCV inhibitor | Vaccinia mCherry
Cc1cccc(CCN(CC(=O)NCc2ccc(F)cc2)C(=O)c2csnn2)c1 | ? | -24% | -18 | -11% | -3%
Cc1cccc2c1Sc1ccc(Cl)cc1CC2N1CCNCC1 (stereo not drawn) | ? | · | · | 13µM* | ·
CCN1C(=O)CCN(C2CCCC2)c2nc(Nc3ccc(C(=O)NC4CCN(C)CC4)cc3OC)ncc21 | 19% | ? | -73* | 29%[8.37 µM] | ?
COc1ccc(-n2cc(-c3ccc(Cl)cc3)[nH]c2=S)cc1 | 91% | · | -16 | -6% | ·
CCCCOc1ccccc1NC(=O)Cn1c(-c2nonc2N)nc2ccccc21 | -12% | ? | -78* | ? | 4µM*
CC(=O)c1ccc2noc(-c3ccc(C)cc3)c2c1 | 18% | · | 16 | 11% | ·
COc1ccc(N2C(=O)c3ccccc3NC(=O)C2C(=O)NCCc2ccccc2F)cc1 (stereo not drawn) | 9% | 0% | 31 | · | -15%
COc1ccc(C(CNC(=O)CCNS(=O)(=O)c2ccccc2)N2CCOCC2)cc1 (stereo not drawn) | -10% | -4% | -36 | · | i
CC(=O)NCCNc1nc2c(-c3ccc(C)cc3)nnn2c2ccccc12 | -29% | 3% | 53 | · | 9%
O=c1c2ccccc2sc2ccc(C#CC3(O)CCCCC3)cc12 | 45µM* | ? | -100* | ? | -16%
Cc1ccc(NC(=O)c2cnn(-c3ccc(C)c(C)c3)c2C2CCN(C(=O)OC(C)(C)C)CC2)c(C)c1 | -10% | -18% | -35 | · | -16%
CC(NS(=O)(=O)OCC(Cl)(Cl)Cl)c1ccc(C(C)(C)C)cc1 (stereo not drawn) | 22µM* | 20µM* | 38 | ? | 11µM*
CCCOC(=O)Cn1c(=O)c2cc3c(=O)n(CC(=O)OCCC)c(=O)c3cc2c1=O | 1% | -4% | -72* | 10% | -23%
Cc1ccccc1-n1c2nc(=O)[nH]c(=O)c-2cc2c(Cl)cccc21 | -27% | 1% | -9 | · | -11%
CCN(c1ccccc1)S(=O)(=O)c1ccc(C(=O)Nc2nnc(CSC)o2)cc1 | -22% | ? | -95* | ? | ?
O=C(NCCC(=O)N1CCN(S(=O)(=O)c2ccc(Cl)cc2)CC1)Nc1ccccc1 | -25% | -21% | -24 | -10% | -6%
Cc1cccc(C)c1Cn1c(C)c(C(=O)NCc2ccc([N+](=O)[O-])cc2)sc1=O | 0% | ? | -8 | · | ?
CCOC(=O)C1CCN(C(=O)c2cc3ccc4cccnc4c3[nH]2)CC1 | 28% | -11% | -12 | · | i
O=[N+]([O-])c1ccccc1Nc1c2ccccc2nc2ccccc12 | -26% | -14% | -62* | ? | ?
CC1CCCCN1c1nc(-c2ccncc2)nc2ccccc12 (stereo not drawn) | 0% | -18% | -33 | 10µM* | -5%
O=C(NCc1ccc(Cl)cc1)c1cc2c(s1)-c1ccccc1SC2 | -9% | -11% | -14 | · | -13%
COc1cc2c(cc1NC(=O)CSc1nnc(Cc3cccs3)n1Cc1ccco1)oc1ccccc12 | ? | · | 43 | 2µM* | ·
